From PubChem BioAssay AID1159580 (chemical genetic matrix, 2015)
Out of some 5,500 compounds screened, about 2,000 (36%) were called active. Not shown: some 18% with an inconclusive outcome. Rule as the data show it: active = normalized growth mostly below about 0.91 (no sharp cut-off); inconclusive = no clear call, values can overlap the other calls; inactive = mostly above about 0.92. The list shows a part of the results.

Experiment: chemical genetic growth profiling, strain panel (AID 1159580);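 also: tested at 20 µM; growth read once vehicle control cultures reached saturation at 30 °C; 1 = growth at the plate median or of vehicle wells; lower values mean less growth of the strain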
Settings: growth OD

Measured: normalized growth

C[C@@H]([C@H](O)c1ccccc1)N(C)C
inactive: S. cerevisiae deletion strains, locus YAL013W, strain DEP1, active compounds read low 1.01 | S. cerevisiae deletion strains, locus YAL021C, strain ccr4, active compounds read low 1.01 | S. cerevisiae deletion strains, locus YAL026C, strain drs2, active compounds read low 1.01 | S. cerevisiae deletion strains, locus YAL030W, strain snc1, active compounds read low 1.02 | S. cerevisiae deletion strains, locus YBL061C, strain skt5, active compounds read low 1.01 | S. cerevisiae deletion strains, locus YBR009C, strain hhf1, active compounds read low 1.01 | S. cerevisiae deletion strains, locus YBR021W, strain FUR4, active compounds read low 0.983 | S. cerevisiae deletion strains, locus YBR023C, strain chs3, active compounds read low 1.01 | S. cerevisiae deletion strains, locus YBR171W, strain sec66, active compounds read low 1.03 | S. cerevisiae deletion strains, locus YBR229C, strain ROT2, active compounds read low 1 | S. cerevisiae deletion strains, locus YBR231C, strain swc5, active compounds read low 1.01 | S. cerevisiae deletion strains, locus YBR279W, strain paf1, active compounds read low 1.02 | S. cerevisiae deletion strains, locus YCL011C, strain gbp2, active compounds read low 1.01 | S. cerevisiae deletion strains, locus YCL016C, strain dcc1, active compounds read low 1.01 | S. cerevisiae deletion strains, locus YCL029C, strain bik1, active compounds read low 1 | S. cerevisiae deletion strains, locus YCL061C, strain MRC1, active compounds read low 1.01 | S. cerevisiae deletion strains, locus YCL069W, strain vba3, active compounds read low 1.01 | S. cerevisiae deletion strains, locus YCR088W, strain abp1, active compounds read low 1.01 | S. cerevisiae deletion strains, locus YDL005C, strain med2, active compounds read low 1.02 | S. cerevisiae deletion strains, locus YDL035C, strain GPR1, active compounds read low 1.02 | S. cerevisiae deletion strains, locus YDL040C, strain nat1, active compounds read low 1.02 | S. cerevisiae deletion strains, locus YDL074C, strain BRE1, active compounds read low 0.999 | S. cerevisiae deletion strains, locus YDL101C, strain DUN1, active compounds read low 1 | S. cerevisiae deletion strains, locus YDL134C, strain PPH21, active compounds read low 1 | S. cerevisiae deletion strains, locus YDL185W, strain tfp1, active compounds read low 1.01 | S. cerevisiae deletion strains, locus YDL192W, strain arf1, active compounds read low 1.02 | S. cerevisiae deletion strains, locus YDR001C, strain nth1, active compounds read low 1.01 | S. cerevisiae deletion strains, locus YDR069C, strain doa4, active compounds read low 1.03 | S. cerevisiae deletion strains, locus YDR101C, strain arx1, active compounds read low 0.981 | S. cerevisiae deletion strains, locus YDR137W, strain rgp1, active compounds read low 0.984 | S. cerevisiae deletion strains, locus YDR150W, strain NUM1, active compounds read low 1.01 | S. cerevisiae deletion strains, locus YDR159W, strain sac3, active compounds read low 1.03 | S. cerevisiae deletion strains, locus YDR162C, strain NBP2, active compounds read low 1.02 | S. cerevisiae deletion strains, locus YDR195W, strain ref2 1.01 | S. cerevisiae deletion strains, locus YDR297W, strain sur2, active compounds read low 1.01 | S. cerevisiae deletion strains, locus YDR318W, strain mcm21, active compounds read low 1.01 | S. cerevisiae deletion strains, locus YDR334W, strain swr1, active compounds read low 1.02 | S. cerevisiae deletion strains, locus YDR335W, strain msn5, active compounds read low 1.03 | S. cerevisiae deletion strains, locus YDR388W, active compounds read low 1.01 | S. cerevisiae deletion strains, locus YDR392W, strain spt3, active compounds read low 1.03 | S. cerevisiae deletion strains, locus YDR502C, strain sam2, active compounds read low 1.01 | S. cerevisiae deletion strains, locus YEL003W, strain gim4, active compounds read low 1.02 | S. cerevisiae deletion strains, locus YEL037C, strain rad23, active compounds read low 1.01 | S. cerevisiae deletion strains, locus YEL061C, strain CIN8 (second series), active compounds read low 1.01 | S. cerevisiae deletion strains, locus YEL061C, strain CIN8, active compounds read low 1.01 | S. cerevisiae deletion strains, locus YER015W, strain faa2, active compounds read low 1.01 | S. cerevisiae deletion strains, locus YER016W, strain bim1, active compounds read low 1.02 | S. cerevisiae deletion strains, locus YER110C, active compounds read low 1.01 | S. cerevisiae deletion strains, locus YER111C, strain swi4, active compounds read low 1.01 | S. cerevisiae deletion strains, locus YER155C, strain BEM2 (second series), active compounds read low 1.03 | S. cerevisiae deletion strains, locus YER155C, strain BEM2, active compounds read low 1 | S. cerevisiae deletion strains, locus YER167W, strain BCK2, active compounds read low 1.01 | S. cerevisiae deletion strains, locus YFR010W, strain ubp6, active compounds read low 1.02 | S. cerevisiae deletion strains, locus YGL078C, strain dbp3, active compounds read low 1.01 | S. cerevisiae deletion strains, locus YGL086W, strain mad1, active compounds read low 0.997 | S. cerevisiae deletion strains, locus YGL167C, strain pmr1, active compounds read low 0.956 | S. cerevisiae deletion strains, locus YGL173C, strain kem1, active compounds read low 1.01 | S. cerevisiae deletion strains, locus YGL227W, strain vid30, active compounds read low 1.01 | S. cerevisiae deletion strains, locus YGL240W, strain doc1, active compounds read low 1.01 | S. cerevisiae deletion strains, locus YGL248W, strain PDE1, active compounds read low 1 | S. cerevisiae deletion strains, locus YGL253W, strain hxk2, active compounds read low 1.02 | S. cerevisiae deletion strains, locus YGR078C, strain PAC10, active compounds read low 1.02 | S. cerevisiae deletion strains, locus YGR135W, strain pre9, active compounds read low 1.03 | S. cerevisiae deletion strains, locus YGR252W, strain gcn5, active compounds read low 1.02 | S. cerevisiae deletion strains, locus YHR013C, strain ard1, active compounds read low 1.05 | S. cerevisiae deletion strains, locus YHR027C, strain rpn1, active compounds read low 1.01 | S. cerevisiae deletion strains, locus YHR030C, strain SLT2, active compounds read low 1.02 | S. cerevisiae deletion strains, locus YHR079C, strain IRE1 (second series), active compounds read low 1.01 | S. cerevisiae deletion strains, locus YHR094C, strain hxt1, active compounds read low 1.01 | S. cerevisiae deletion strains, locus YHR129C, strain ARP1, active compounds read low 1.01 | S. cerevisiae deletion strains, locus YHR142W, strain chs7, active compounds read low 1.01 | S. cerevisiae deletion strains, locus YHR200W, strain rpn10, active compounds read low 1 | S. cerevisiae deletion strains, locus YIL066C, strain RNR3, active compounds read low 1 | S. cerevisiae deletion strains, locus YIL073C, strain SPO22, active compounds read low 1.05 | S. cerevisiae deletion strains, locus YIL125W, strain kgd1, active compounds read low 1 | S. cerevisiae deletion strains, locus YIR030C, strain dcg1, active compounds read low 1.01 | S. cerevisiae deletion strains, locus YJL092W, strain hpr5, active compounds read low 1.01 | S. cerevisiae deletion strains, locus YJL095W, strain BCK1 (second series), active compounds read low 1.02 | S. cerevisiae deletion strains, locus YJL095W, strain BCK1, active compounds read low 0.996 | S. cerevisiae deletion strains, locus YJL115W, strain asf1, active compounds read low 1.02 | S. cerevisiae deletion strains, locus YJL129C, strain trk1, active compounds read low 1.03 | S. cerevisiae deletion strains, locus YJL134W, strain LCB3, active compounds read low 1.01 | S. cerevisiae deletion strains, locus YJL154C, strain vps35, active compounds read low 1.02 | S. cerevisiae deletion strains, locus YJL164C, strain tpk1, active compounds read low 1.02 | S. cerevisiae deletion strains, locus YJL166W, strain qcr8, active compounds read low 1.02 | S. cerevisiae deletion strains, locus YJL168C, strain set2, active compounds read low 1 | S. cerevisiae deletion strains, locus YJL187C, strain SWE1 (second series), active compounds read low 0.993 | S. cerevisiae deletion strains, locus YJL187C, strain SWE1, active compounds read low 1.02 | S. cerevisiae deletion strains, locus YJR043C, strain POL32, active compounds read low 1.01 | S. cerevisiae deletion strains, locus YJR075W, strain HOC1, active compounds read low 1 | S. cerevisiae deletion strains, locus YKL009W, strain mrt4, active compounds read low 1.02 | S. cerevisiae deletion strains, locus YKL068W, active compounds read low 1 | S. cerevisiae deletion strains, locus YKL085W, strain MDH1 (second series), active compounds read low 1.02 | S. cerevisiae deletion strains, locus YKL085W, strain MDH1, active compounds read low 1.02 | S. cerevisiae deletion strains, locus YKL160W, strain elf1, active compounds read low 1.01 | S. cerevisiae deletion strains, locus YKL190W, strain CNB1, active compounds read low 1.02 | S. cerevisiae deletion strains, locus YKR001C, strain vps1, active compounds read low 1 | S. cerevisiae deletion strains, locus YKR026C, strain gcn3, active compounds read low 1.01 | S. cerevisiae deletion strains, locus YKR091W, strain srl3, active compounds read low 1.01 | S. cerevisiae deletion strains, locus YLL001W, strain dnm1, active compounds read low 1.01 | S. cerevisiae deletion strains, locus YLL026W, active compounds read low 1.01 | S. cerevisiae deletion strains, locus YLL041C, strain sdh2, active compounds read low 1.02 | S. cerevisiae deletion strains, locus YLR027C, strain aat2, active compounds read low 1.01 | S. cerevisiae deletion strains, locus YLR039C, strain RIC1, active compounds read low 1.03 | S. cerevisiae deletion strains, locus YLR058C, strain SHM2, active compounds read low 1.01 | S. cerevisiae deletion strains, locus YLR102C, strain apc9, active compounds read low 1 | S. cerevisiae deletion strains, locus YLR221C, strain rsa3, active compounds read low 1.01 | S. cerevisiae deletion strains, locus YLR258W, strain gsy2, active compounds read low 1.01 | S. cerevisiae deletion strains, locus YLR262C, strain YPT6 (second series), active compounds read low 1 | S. cerevisiae deletion strains, locus YLR262C, strain YPT6, active compounds read low 1 | S. cerevisiae deletion strains, locus YLR268W, strain sec22, active compounds read low 1.01 | S. cerevisiae deletion strains, locus YLR320W, strain mms22, active compounds read low 1.02 | S. cerevisiae deletion strains, locus YLR330W, strain CHS5, active compounds read low 1.01 | S. cerevisiae deletion strains, locus YLR342W, strain FKS1 (second series), active compounds read low 1.03 | S. cerevisiae deletion strains, locus YLR342W, strain FKS1, active compounds read low 1.02 | S. cerevisiae deletion strains, locus YLR357W, strain rsc2, active compounds read low 1.04 | S. cerevisiae deletion strains, locus YLR370C, strain arc18, active compounds read low 1.01 | S. cerevisiae deletion strains, locus YLR371W, strain rom2, active compounds read low 1 | S. cerevisiae deletion strains, locus YLR384C, strain iki3, active compounds read low 1.02 | S. cerevisiae deletion strains, locus YLR418C, strain cdc73, active compounds read low 1.04 | S. cerevisiae deletion strains, locus YML016C, strain PPZ1, active compounds read low 1.01 | S. cerevisiae deletion strains, locus YML032C, strain rad52, active compounds read low 1 | S. cerevisiae deletion strains, locus YML120C, strain ndi1, active compounds read low 1.02 | S. cerevisiae deletion strains, locus YML124C, strain tub3, active compounds read low 1.01 | S. cerevisiae deletion strains, locus YMR058W, strain fet3, active compounds read low 1.02 | S. cerevisiae deletion strains, locus YMR078C, strain ctf18, active compounds read low 1.01 | S. cerevisiae deletion strains, locus YMR125W, strain sto1, active compounds read low 1.02 | S. cerevisiae deletion strains, locus YMR129W, active compounds read low 1.02 | S. cerevisiae deletion strains, locus YMR205C, strain PFK2, active compounds read low 1.02 | S. cerevisiae deletion strains, locus YMR223W, strain ubp8, active compounds read low 1.04 | S. cerevisiae deletion strains, locus YMR231W, strain pep5, active compounds read low 1.01 | S. cerevisiae deletion strains, locus YMR307W, strain GAS1, active compounds read low 1.02 | S. cerevisiae deletion strains, locus YNL067W, strain RPL9B, active compounds read low 0.999 | S. cerevisiae deletion strains, locus YNL071W, strain lat1, active compounds read low 1.01 | S. cerevisiae deletion strains, locus YNL153C, strain GIM3, active compounds read low 0.985 | S. cerevisiae deletion strains, locus YNL209W, strain ssb2, active compounds read low 1.02 | S. cerevisiae deletion strains, locus YNL233W, strain BNI4, active compounds read low 0.982 | S. cerevisiae deletion strains, locus YNL248C, strain rpa49, active compounds read low 1 | S. cerevisiae deletion strains, locus YNL250W, strain rad50, active compounds read low 1.05 | S. cerevisiae deletion strains, locus YNL271C, strain bni1, active compounds read low 1.01 | S. cerevisiae deletion strains, locus YNL298W, strain CLA4, active compounds read low 1.02 | S. cerevisiae deletion strains, locus YNL307C, strain MCK1, active compounds read low 1.01 | S. cerevisiae deletion strains, locus YNL322C, strain KRE1 (second series), active compounds read low 1 | S. cerevisiae deletion strains, locus YNR049C, strain mso1, active compounds read low 1.01 | S. cerevisiae deletion strains, locus YNR052C, strain pop2, active compounds read low 1 | S. cerevisiae deletion strains, locus YOL006C, strain TOP1, active compounds read low 1 | S. cerevisiae deletion strains, locus YOL012C, strain htz1 0.634 | S. cerevisiae deletion strains, locus YOL147C, strain pex11, active compounds read low 1.01 | S. cerevisiae deletion strains, locus YOR001W, strain rrp6, active compounds read low 1.01 | S. cerevisiae deletion strains, locus YOR061W, strain CKA2, active compounds read low 1.01 | S. cerevisiae deletion strains, locus YOR069W, strain VPS5, active compounds read low 1 | S. cerevisiae deletion strains, locus YOR070C, strain gyp1, active compounds read low 1.02 | S. cerevisiae deletion strains, locus YOR080W, strain dia2, active compounds read low 1.03 | S. cerevisiae deletion strains, locus YOR083W, strain WHI5, active compounds read low 1.02 | S. cerevisiae deletion strains, locus YOR106W, strain vam3, active compounds read low 1.01 | S. cerevisiae deletion strains, locus YOR136W, strain idh2, active compounds read low 1 | S. cerevisiae deletion strains, locus YOR144C, strain elg1, active compounds read low 1.01 | S. cerevisiae deletion strains, locus YOR184W, strain ser1, active compounds read low 1.01 | S. cerevisiae deletion strains, locus YOR265W, strain rbl2, active compounds read low 1.02 | S. cerevisiae deletion strains, locus YOR270C, strain vph1, active compounds read low 1.03 | S. cerevisiae deletion strains, locus YOR290C, strain snf2, active compounds read low 1.01 | S. cerevisiae deletion strains, locus YOR316C, strain cot1, active compounds read low 1.01 | S. cerevisiae deletion strains, locus YPL051W, strain arl3, active compounds read low 1.01 | S. cerevisiae deletion strains, locus YPL078C, strain atp4, active compounds read low 1.02 | S. cerevisiae deletion strains, locus YPL106C, strain sse1, active compounds read low 1.03 | S. cerevisiae deletion strains, locus YPL240C, strain hsp82, active compounds read low 1.02 | S. cerevisiae deletion strains, locus YPR119W, strain clb2, active compounds read low 1.01 | S. cerevisiae deletion strains, locus YPR141C, strain kar3, active compounds read low 1 | S. cerevisiae deletion strains, locus YPR163C, strain tif3, active compounds read low 1.01 | S. cerevisiae deletion strains, locus YPR167C, strain met16, active compounds read low 1 | S. cerevisiae deletion strains, strain wtn01, active compounds read low 1.01 | S. cerevisiae strains, strain wild type, active compounds read low 1.01
